# Source: the supplement of paper PMC8728848
# The sample as a whole holds a higher share of the strongest signals than the screen did.
# Key:
# Experiment in all cases: glycan array binding signal (z-score within array); higher = stronger binding
# Settings in all cases: glycan notation: IUPAC condensed, linker removed; mutation: E227G
# [1] = target: Fuc(a1-2)Gal(b1-3)GalNAc(a1-3)[Fuc(a1-2)]Gal(b1-4)Glc
# How it was run: (§1)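 The Consortium for Functional Glycomics database supplied 3228 glycan arrays, of which those lacking an available protein sequence were dropped. The binding signal, a within-array Z-score, was averaged across arrays of the same protein sequence and across linkers. Negative scores can be read as non-binding.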
# [2] = target: Fuc(a1-2)Gal(b1-3)GlcNAc(b1-3)[Gal(b1-4)GlcNAc(b1-6)]Gal(b1-4)Glc
# How it was run: as §1
# [3] = target: Fuc(a1-2)Gal(b1-3)[Fuc(a1-4)]GlcNAc(b1-2)Man(a1-3)[Fuc(a1-2)Gal(b1-3)[Fuc(a1-4)]GlcNAc(b1-2)Man(a1-3)]Man(b1-4)GlcNAc(b1-4)GlcNAc
# How it was run: as §1
# [4] = target: Fuc(a1-2)Gal(b1-4)Glc
# How it was run: as §1
# [5] = target: Fuc(a1-2)Gal(b1-4)GlcNAc(b1-2)Man
# How it was run: as §1
# [6] = target: Fuc(a1-2)Gal(b1-4)[Fuc(a1-3)]GlcNAc(b1-2)Man(a1-3)[Fuc(a1-2)Gal(b1-4)[Fuc(a1-3)]GlcNAc(b1-2)Man(a1-6)]Man(b1-4)GlcNAc(b1-4)[Fuc(a1-6)]GlcNAc
# How it was run: as §1
# [7] = target: Fuc(a1-2)Gal(b1-4)[Fuc(a1-3)]GlcNAc(b1-3)GalNAc
# How it was run: as §1
# [8] = target: Fuc(a1-2)[Gal(a1-3)]Gal
# How it was run: as §1
# [9] = target: Fuc(a1-2)[Gal(a1-3)]Gal(b1-4)GlcNAc(b1-2)Man(a1-3)[Fuc(a1-2)[Gal(a1-3)]Gal(b1-4)GlcNAc(b1-2)Man(a1-6)]Man(b1-4)GlcNAc(b1-4)[Fuc(a1-6)]GlcNAc
# How it was run: as §1
# [10] = target: Fuc(a1-2)[Gal(a1-3)]Gal(b1-4)GlcNAc(b1-3)[Fuc(a1-2)[Gal(a1-3)]Gal(b1-4)GlcNAc(b1-6)]GalNAc
# How it was run: as §1
# [11] = target: Fuc(a1-2)[GalNAc(a1-3)]Gal(b1-3)GalNAc(b1-3)Gal(a1-4)Gal(b1-4)Glc
# How it was run: as §1
# [12] = target: Gal(a1-3)Gal(b1-3)GlcNAc(b1-2)Man(a1-3)[Gal(a1-3)Gal(b1-3)GlcNAc(b1-2)Man(a1-6)]Man(b1-4)GlcNAc(b1-4)GlcNAc
# How it was run: as §1
# [13] = target: Gal(a1-4)Gal(b1-3)GlcNAc(b1-2)Man(a1-3)[Gal(a1-4)Gal(b1-3)GlcNAc(b1-2)Man(a1-6)]Man(b1-4)GlcNAc(b1-4)GlcNAc
# How it was run: as §1
# [14] = target: Gal(b1-2)Gal
# How it was run: as §1
# [15] = target: Gal(b1-3)Gal(b1-4)GlcNAc
# How it was run: as §1
# [16] = target: Gal(b1-3)GalNAc
# How it was run: as §1
# [17] = target: Gal(b1-3)GalNAc(b1-4)Gal(b1-4)Glc
# How it was run: as §1
# [18] = target: Gal(b1-3)GlcNAc(b1-2)Man(a1-3)[Gal(b1-3)GlcNAc(b1-2)Man(a1-6)]Man(b1-4)GlcNAc(b1-4)GlcNAc
# How it was run: as §1
# [19] = target: Gal(b1-3)GlcNAc(b1-3)GalNAc
# How it was run: as §1
# [20] = target: Gal(b1-3)GlcNAc(b1-6)Gal(b1-4)GlcNAc
# How it was run: as §1
# [21] = target: Gal(b1-3)GlcNAc6S
# How it was run: as §1
# [22] = target: Gal(b1-3)[Fuc(a1-4)]GlcNAc
# How it was run: as §1
# [23] = target: Gal(b1-3)[Neu5Ac(a2-6)]GalNAc
# How it was run: as §1
# [24] = target: Gal(b1-4)Glc6S
# How it was run: as §1
# [25] = target: Gal(b1-4)GlcNAc(b1-2)Man(a1-6)Man(b1-4)GlcNAc(b1-4)GlcNAc
# How it was run: as §1
# [26] = target: Gal(b1-4)GlcNAc(b1-3)Gal(b1-4)GlcNAc(b1-2)Man(a1-3)[Gal(b1-4)GlcNAc(b1-3)Gal(b1-4)GlcNAc(b1-2)Man(a1-6)]Man(b1-4)GlcNAc(b1-4)[Fuc(a1-6)]GlcNAc
# How it was run: as §1
# [27] = target: Gal(b1-4)GlcNAc(b1-3)Gal(b1-4)GlcNAc(b1-3)Gal(b1-4)GlcNAc(b1-3)Gal(b1-4)GlcNAc(b1-2)Man(a1-3)[Gal(b1-4)GlcNAc(b1-3)Gal(b1-4)GlcNAc(b1-3)Gal(b1-4)GlcNAc(b1-3)Gal(b1-4)GlcNAc(b1-2)Man(a1-6)]Man(b1-4)GlcNAc(b1-4)GlcNAc
# How it was run: as §1
# [28] = target: Gal3S6S(b1-4)GlcNAc6S
# How it was run: as §1
# [29] = target: Gal6S(b1-3)GlcNAc
# How it was run: as §1
# [30] = target: Gal6S(b1-3)GlcNAc6S
# How it was run: as §1
binder,measurement,setting,value
"Epa1-NP-mutant-E227G (Candida glabrata), Q6VBJ0 (protein) MILNPALFLNKCVCIYTTLILLLLTNGGYATSSNDISLASKDPTTFPLGCSPDITTPKKGLSMELYSYDFRKKGSYPCWDAAYLDPNYPRTGYKSHRLLAKVDGVTGNINFYYHATKGCTPQLGHLPASYNYPKPLTMTNFTMLLYGYFRPKVTGFHTFTISADDLLFVNFGAGNAFDCCRRDSSADHFGNYQAYAIWGSKTAKDELTVHLDAGVYYPIRLFYNNRGYDGALSFTFKTESNENTVSDFSEYFFSLDDTEEGCPGLISYDSSCASVKTSKIIGIDYHTETPNENLVPITKTIYHLGIPCTGTTTTPLCGSGFYDPLANKCVTINTSSTSSVTKTTSHTTSKEVSFHSSISSQKTLIPKSIPSPYGPIKSQSIPTEMETSSEISSSEYAFSDVISTPSHSPYTKKHSSLNSSSYTSTVIHSLTSYSISQGIFSTSLSEQNITSKSSTDKFSTATSMSNNITQSSIIISQFSTNNENYTTTSMHTSSDKISTETLNNSISTTTSILFSNSSTILKNNTTIISSDKDTHYHPVNPTIVCSTNKTEIICASITQPSISNSNNHWSSSVLKFNSTTVRSTLPSSAGSNETSINVPFSSSTESNTSTSSTSTSNSKMVRSTLPSSAGSNETSISVPFSSSTESNTSTSSTSTSNSKMVRSTLPSSAGSNETSINVPFSSSTESNTSTSSTSTSNSKTVRSTPFSSAGIIMTSLSQRNNKSASSYASSNSKCYNTADSCRKVHSTPSYLLTSSYTSEGVDYDCSLVSTKLKINDTNCVNNKHTTKSCLKTSVTTTIPTLEIKTARKSSSNTIGLHSYPTSSPNKSISSAPIIGYISSFKTIKTASPSYQTSDLTTITTITSLNNPGSTAVENTHESNDKSRKTSSNDISSKHSVIKETKDAVESSNKSHQTNTLKCSSIIIASSSHNSYESLGGTTLTLTLSKVYSPQNNDTLPFLEISEVNPSRTVLPESSKMMQYLTSTEERNKTARNTIATNIVSISTFHFEGEGNAIRMGYTQLLLMLIGIIVMNIGT",glycan array binding signal (z-score),[1],-0.144
same,glycan array binding signal (z-score),[2],-0.113
same,glycan array binding signal (z-score),[3],-0.037
same,glycan array binding signal (z-score),[4],-0.104
same,glycan array binding signal (z-score),[5],-0.202
same,glycan array binding signal (z-score),[6],-0.014
same,glycan array binding signal (z-score),[7],0.012
same,glycan array binding signal (z-score),[8],-0.147
same,glycan array binding signal (z-score),[9],-0.133
same,glycan array binding signal (z-score),[10],-0.138
same,glycan array binding signal (z-score),[11],-0.175
same,glycan array binding signal (z-score),[12],0.258
same,glycan array binding signal (z-score),[13],-0.089
same,glycan array binding signal (z-score),[14],-0.17
same,glycan array binding signal (z-score),[15],1.84
same,glycan array binding signal (z-score),[16],1.39
same,glycan array binding signal (z-score),[17],4.13
same,glycan array binding signal (z-score),[18],1.06
same,glycan array binding signal (z-score),[19],-0.236
same,glycan array binding signal (z-score),[20],4.84
same,glycan array binding signal (z-score),[21],2.52
same,glycan array binding signal (z-score),[22],-0.184
same,glycan array binding signal (z-score),[23],1.35
same,glycan array binding signal (z-score),[24],7.04
same,glycan array binding signal (z-score),[25],-0.117
same,glycan array binding signal (z-score),[26],0.016
same,glycan array binding signal (z-score),[27],-0.21
same,glycan array binding signal (z-score),[28],0.516
same,glycan array binding signal (z-score),[29],0.07
same,glycan array binding signal (z-score),[30],3.58
